Active and inactive are the calls of the source.
How the values were obtained:
[1] = target: Albumin (Bos taurus) (UniProt P02769); test: compounds binding labelled BSA control protein – biochemical, small-molecule microarray, Alexa647 label, 635/667 nm fluorescence, artefact control for SMM control protein annotation, profiling panel (AID 1118); details: BSA-A647 binding, fluorescence 635 nm, higher = more signal;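 note: score merges 667 nm emission intensity and signal-to-noise per printed compound spot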
[2] = probe aXIP binding to arrayed compounds – biochemical, NeuroSMM set, 635/667 nm fluorescence, primary screen (AID 1119); details: small-molecule microarray, higher = more signal, called active from +8 up or from −8 down;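 note: probe is the protein aXip251-270 applied at 1 µg/mL to compound-printed slides; binding of probe to printed compounds measured as 667 nm fluorescence plus signal to noise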
[3] = probe aNOTCH3 binding on compound microarray – biochemical, small-molecule microarray, 635/667 nm fluorescence, primary screen (AID 1120); details: higher = more signal;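 note: probe is a biotin-tagged antibody raised against NOTCH3 rather than NOTCH3 protein; score merges spot fluorescence near 667 nm with spot signal to noise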
[4] = probe aNOTCH2 binding on compound microarray – biochemical, small-molecule microarray, 635/667 nm fluorescence, primary screen (AID 1121); details: higher = more signal;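 note: score merges feature fluorescence read at 667 nm with its signal to noise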
[5] = target: Carbonic anhydrase 2 (Homo sapiens) (UniProt P00918); test: compounds binding carbonic anhydrase 2 – biochemical, small-molecule microarray, Alexa647-labelled CAII, profiling panel (AID 1122); details: CAII-A647 binding fluorescence, higher = more signal
[6] = COS7 lysate on small-molecule microarray, probe aHis, 635 nm (AID 1123); details: COS7 cell lysate, fluorescence, higher = more signal;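 note: z-score combines 667nm fluorescence intensity with signal-to-noise per printed compound spot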
[7] = probe aLAP1 signal on lysate-treated microarray – cell lysate, small-molecule microarray, COS7 lysate, primary screen (AID 1124); details: probe aLAP1, fluorescence, higher = more signal;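 note: lysate comes from COS7 cells expressing LAP1 and is applied at 0.3 µg/mL; score merges spot fluorescence near 667 nm with signal-to-noise over triplicate slides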
[8] = test system: Sam68 (KHDRBS1); test: compounds binding KHDRBS1 protein – biochemical, small-molecule microarray, 635 nm fluorescence, primary screen (AID 1125); details: higher = more signal;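 note: score merges 667 nm channel intensity with signal to noise over triplicate slides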
[9] = test system: Chordin-like protein 2 (CHRDL2); test: compounds binding chordin-like 2 – biochemical, small-molecule microarray, 635 nm fluorescence, primary screen (AID 1126); details: fluorescence 635 nm, higher = more signal;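 note: printed compound slides probed with Chrdl2 protein at 4 µg/mL for 1 h at 4 C; score merges 667 nm emission intensity with signal to noise over three replicate slides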
[10] = target: Concanavalin-A (Canavalia ensiformis) (UniProt P02866); test: compounds binding concanavalin A lectin – biochemical, small-molecule microarray, Alexa647 label, 635 nm, artefact control for SMM control protein annotation, primary screen (AID 1127); details: ConA-A647 binding fluorescence, higher = more signal;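 note: z combines 667 nm emission intensity with signal-to-noise across three replicate slides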
[11] = compounds binding Alexa647 anti-His antibody – biochemical, small-molecule microarray, 635 nm fluorescence, artefact control for SMM control protein annotation, primary screen (AID 1128); details: higher = more signal;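 note: score merges feature fluorescence with signal-to-noise for each printed compound spot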
[12] = test system: Human papillomavirus type 1a E7 protein (residues 1-88); test: HPV1a E7 small-molecule binders, primary screen, biochemical, small-molecule microarray, residues 1-88, 635 nm (AID 1129); details: small-molecule microarray binding, fluorescence 635 nm; higher = more signal
[13] = target: Focal adhesion kinase 1 (Homo sapiens) (UniProt Q05397); test: PTK2 protein binding on printed compound slides – biochemical, small-molecule microarray, 635/667 nm fluorescence, BSA, DTT, primary screen (AID 1130); details: 635 nm fluorescence, higher = more signal;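 note: composite of spot emission at 667 nm and signal to noise over triplicate slides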
[14] = test system: Fibrinogen (Alexa647-labelled); test: Alexa647-fibrinogen binding to printed small molecules – biochemical, small-molecule microarray, 635/667 nm fluorescence, artefact control for SMM control-protein annotation, profiling panel (AID 1131); details: fibrinogen-A647 binding fluorescence, higher = more signal;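 note: z-score merges 667 nm fluorescence with per-spot signal-to-noise over triplicate slides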
[15] = target: Follistatin (Homo sapiens) (UniProt P19883); test: FST protein binding to printed compounds – biochemical, small-molecule microarray, 635/667 nm fluorescence, primary screen (AID 1132); details: 635 nm fluorescence, higher = more signal
[16] = target: Fibroblast growth factor 2 (Homo sapiens) (UniProt P09038); test: basic fibroblast growth factor binding to printed compounds – biochemical, small-molecule microarray, 635/667 nm fluorescence, primary screen (AID 1133); details: FGF2, fluorescence 635/667, higher = more signal
[17] = JC-1 mitochondrial potential readout, lung cancer cells – cell-based, A549, JC-1 fluorescence, basal, 24 h, 100 nL, profiling panel (AID 1138); details: higher = more signal;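 note: A549 lung adenocarcinoma cells under basal conditions with no added stimulus; test concentration not given here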
[18] = test system: Lefty1; test: Lefty1 protein binding to printed compounds – biochemical, small-molecule microarray, 635/667 nm fluorescence, primary screen (AID 1139); details: fluorescence 635/667, higher = more signal
[19] = test system: wheat germ agglutinin (Triticum aestivum), Alexa647-labelled; test: Alexa647-WGA lectin binding to printed small molecules – biochemical, small-molecule microarray, 635/667 nm fluorescence, artefact control for SMM control-protein annotation, profiling panel (AID 1140); details: WGA-A647 binding, 635 nm fluorescence, higher = more signal;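 note: score merges 667 nm feature emission with signal to noise over triplicate slides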
[20] = target: Luciferin 4-monooxygenase (Photinus pyralis) (UniProt P08659); test: inhibition of purified Photinus pyralis luciferase – biochemical, luminescence, purified enzyme, 2006 set, primary screen (AID 1141); details: purified firefly luciferase, SteadyGlo luminescence, 30 min; higher = more signal, called active from +8 up or from −8 down;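 note: cell-free assay with purified firefly luciferase at 100 ng per well in PBS; test concentration not given here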
Chain of Luciferin 4-monooxygenase (Photinus pyralis) (P08659 whole entry, looked up): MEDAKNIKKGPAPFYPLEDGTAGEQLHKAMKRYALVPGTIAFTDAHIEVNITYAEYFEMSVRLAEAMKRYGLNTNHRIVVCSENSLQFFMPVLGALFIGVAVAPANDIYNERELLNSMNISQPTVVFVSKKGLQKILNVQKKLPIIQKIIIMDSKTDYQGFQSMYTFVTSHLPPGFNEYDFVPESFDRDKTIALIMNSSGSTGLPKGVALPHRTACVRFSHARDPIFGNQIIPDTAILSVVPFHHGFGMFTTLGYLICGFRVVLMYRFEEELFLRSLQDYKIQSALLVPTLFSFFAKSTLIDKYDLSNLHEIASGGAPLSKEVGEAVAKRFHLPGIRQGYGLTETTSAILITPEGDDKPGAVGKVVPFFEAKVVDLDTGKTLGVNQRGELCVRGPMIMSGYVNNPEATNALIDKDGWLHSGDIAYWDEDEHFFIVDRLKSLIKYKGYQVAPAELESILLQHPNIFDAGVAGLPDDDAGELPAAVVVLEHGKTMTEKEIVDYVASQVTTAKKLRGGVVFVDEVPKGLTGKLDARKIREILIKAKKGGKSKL

Chain of Concanavalin-A (Canavalia ensiformis) (P02866 whole entry, looked up): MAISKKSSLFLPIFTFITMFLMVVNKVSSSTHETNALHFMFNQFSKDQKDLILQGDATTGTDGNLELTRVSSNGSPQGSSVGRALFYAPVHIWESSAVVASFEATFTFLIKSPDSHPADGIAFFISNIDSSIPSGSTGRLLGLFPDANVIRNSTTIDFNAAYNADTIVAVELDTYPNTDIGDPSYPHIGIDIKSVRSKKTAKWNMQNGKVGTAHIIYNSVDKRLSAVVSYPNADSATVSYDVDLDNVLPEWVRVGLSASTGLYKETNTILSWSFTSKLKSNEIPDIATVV
Chain of Follistatin (Homo sapiens) (P19883 whole entry, looked up): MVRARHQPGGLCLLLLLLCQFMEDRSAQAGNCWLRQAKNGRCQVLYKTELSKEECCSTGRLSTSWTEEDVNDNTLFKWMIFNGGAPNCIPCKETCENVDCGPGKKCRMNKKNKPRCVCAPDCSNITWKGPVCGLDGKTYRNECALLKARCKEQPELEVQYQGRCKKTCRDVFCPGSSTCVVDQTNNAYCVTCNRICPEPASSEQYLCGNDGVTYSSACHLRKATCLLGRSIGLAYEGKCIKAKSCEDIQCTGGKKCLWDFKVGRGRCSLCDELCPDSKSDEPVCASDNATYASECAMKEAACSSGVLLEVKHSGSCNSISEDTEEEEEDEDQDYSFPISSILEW
Chain of Fibroblast growth factor 2 (Homo sapiens) (P09038 whole entry, looked up): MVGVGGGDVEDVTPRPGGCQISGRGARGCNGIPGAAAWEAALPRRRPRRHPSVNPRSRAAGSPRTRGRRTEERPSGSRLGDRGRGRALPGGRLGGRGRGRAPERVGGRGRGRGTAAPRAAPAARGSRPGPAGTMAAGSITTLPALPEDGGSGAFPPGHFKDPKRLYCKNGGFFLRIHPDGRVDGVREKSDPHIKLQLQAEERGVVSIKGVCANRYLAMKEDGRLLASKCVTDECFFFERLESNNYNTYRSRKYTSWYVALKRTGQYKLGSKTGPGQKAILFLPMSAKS
Chain of Albumin (Bos taurus) (P02769 whole entry, looked up): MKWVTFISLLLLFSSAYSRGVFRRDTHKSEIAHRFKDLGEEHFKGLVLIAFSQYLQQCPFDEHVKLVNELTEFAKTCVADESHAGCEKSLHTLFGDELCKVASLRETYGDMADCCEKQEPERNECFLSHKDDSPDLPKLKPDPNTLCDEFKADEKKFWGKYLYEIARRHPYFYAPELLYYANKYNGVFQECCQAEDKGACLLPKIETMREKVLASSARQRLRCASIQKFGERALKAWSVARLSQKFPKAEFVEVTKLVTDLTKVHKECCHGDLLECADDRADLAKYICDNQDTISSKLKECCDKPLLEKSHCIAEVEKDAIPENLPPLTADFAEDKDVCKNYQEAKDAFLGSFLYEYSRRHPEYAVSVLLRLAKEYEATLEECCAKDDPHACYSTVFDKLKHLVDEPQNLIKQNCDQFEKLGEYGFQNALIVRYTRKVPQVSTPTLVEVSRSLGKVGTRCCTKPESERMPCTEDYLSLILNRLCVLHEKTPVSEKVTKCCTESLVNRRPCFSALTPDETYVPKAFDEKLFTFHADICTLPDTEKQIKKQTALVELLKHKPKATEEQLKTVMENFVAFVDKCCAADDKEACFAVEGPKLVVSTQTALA
Chain of Focal adhesion kinase 1 (Homo sapiens) (Q05397 whole entry, looked up): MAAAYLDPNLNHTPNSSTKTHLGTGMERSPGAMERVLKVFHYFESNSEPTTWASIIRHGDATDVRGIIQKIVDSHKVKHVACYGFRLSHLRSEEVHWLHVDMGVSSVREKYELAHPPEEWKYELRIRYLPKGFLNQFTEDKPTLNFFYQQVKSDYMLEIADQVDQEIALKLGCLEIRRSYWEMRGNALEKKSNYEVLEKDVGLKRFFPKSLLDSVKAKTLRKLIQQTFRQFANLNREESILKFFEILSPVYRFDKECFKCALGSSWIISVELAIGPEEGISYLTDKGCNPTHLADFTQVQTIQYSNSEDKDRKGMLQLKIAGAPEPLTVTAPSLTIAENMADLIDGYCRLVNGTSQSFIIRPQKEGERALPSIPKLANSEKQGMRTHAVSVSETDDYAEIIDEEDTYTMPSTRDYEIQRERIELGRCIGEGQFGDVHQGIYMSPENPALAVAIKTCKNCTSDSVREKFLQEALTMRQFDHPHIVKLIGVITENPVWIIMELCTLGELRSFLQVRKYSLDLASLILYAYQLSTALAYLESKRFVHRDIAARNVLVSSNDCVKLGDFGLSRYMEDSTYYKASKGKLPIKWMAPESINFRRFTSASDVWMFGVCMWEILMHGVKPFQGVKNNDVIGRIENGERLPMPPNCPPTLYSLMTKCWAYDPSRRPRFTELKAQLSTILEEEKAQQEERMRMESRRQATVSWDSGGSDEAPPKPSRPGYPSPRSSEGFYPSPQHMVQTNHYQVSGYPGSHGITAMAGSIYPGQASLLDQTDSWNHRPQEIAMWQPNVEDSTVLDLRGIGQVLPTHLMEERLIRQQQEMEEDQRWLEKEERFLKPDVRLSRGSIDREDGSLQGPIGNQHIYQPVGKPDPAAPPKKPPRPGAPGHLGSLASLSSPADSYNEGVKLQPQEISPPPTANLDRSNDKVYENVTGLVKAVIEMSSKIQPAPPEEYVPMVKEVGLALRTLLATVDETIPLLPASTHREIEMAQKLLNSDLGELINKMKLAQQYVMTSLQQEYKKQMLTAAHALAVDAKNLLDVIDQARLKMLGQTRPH

SMILES	composite z-score [1]	composite Z-score [2]	composite z-score [3]	composite z-score [4]	composite z-score [5]	composite z-score [6]	composite z-score [7]	composite z-score [8]	composite z-score [9]	composite z-score [10]	composite z-score [11]	composite z-score [12]	composite z-score [13]	composite z-score [14]	composite z-score [15]	composite z-score [16]	z-score [17]	composite z-score [18]	composite z-score [19]	z-score [20]
O=C(O)C1=CC[C@H]2C(=O)N(c3ccccc3)C(=O)[C@@H]12	0.342	0.277 (inactive)	0.21	-0.0216	0.425	1.33	0.453	1.31	-0.0125	1.02	0.39	1.2	0.424	0.272	0.845	-0.12	-1.27	0.0347	0.701	1.57 (inactive)
C[C@H]1C2[C@H](Cc3ccccc3)NC(=O)[C@]23C(=O)N[C@@H](Cc2ccccc2)C(=O)N2CCC[C@H]2C(=O)NC/C=C/CC/C=C/C3[C@@H]2O[C@]12C (stereo not given in full)	0.688	-0.571 (inactive)	0.073	-0.159	0.619	0.501	0.472	0.868	0.638	0.236	0.196	0.965	-0.153	0.596	0.925	0.359	0.974	0.754	0.0255	0.527 (inactive)
COC(=O)c1c2oc(c1C(=O)OC)C(=O)N[C@H](Cc1ccccc1)Cn1cc(nn1)C1(CCCCC1)NC(=O)N[C@H](CO)CC2	0.264	0.605 (inactive)	-0.0113	-0.15	0.765	0.856	0.474	0.0112	-0.2	-1.71	0.633	-0.594	0.714	-0.252	-0.328	0.94	-0.318	0.114	0.722	0.181 (inactive)
C=CCNC(=O)[C@H]1[C@@H]2C(=O)O[C@@H](c3ccccc3)[C@@H](c3ccccc3)N2[C@@H](c2ccc(OCCO)cc2)[C@]12C(=O)Nc1ccc(C#Cc3ccc(OC)cc3)cc12	0.404	0.637 (inactive)	0.146	0.0805	0.386	2.34	0.315	1.3	0.581	1.18	1.38	1.23	0.905	0.965	1.37	0.977	-1.7	0.811	1.14	0.152 (inactive)
O=C1N(Cc2ccccc2)Cc2ccccc2C[C@@]12COC(c1ccc(OCCCO)cc1)=N2	-0.0983	0.852 (inactive)	0.133	0.12	0.461	2.08	0.4	1.22	0.303	0.864	2.26	1.16	0.622	-0.143	1.39	0.22	-0.503	-0.197	0.196	-1.26 (inactive)
COc1c(C)cc(-c2cc3c(c(CCc4ccccc4)n2)[Si](C(C)C)(C(C)C)O[C@H]3c2ccccc2)cc1C	-0.0598	0.123 (inactive)	-0.0728	-0.14	-0.121	0.463	-0.153	-0.423	-0.2	0.398	-0.439	-0.425	-0.191	-0.543	0.029	-0.278	0.386	0.268	0.183	-0.183 (inactive)
CCOC(=O)C[C@H]1[C@H](OC(=O)c2cc3ccccc3oc2=O)[C@@H](NC(=O)c2ccc(-c3ccccc3)cc2)c2cc(OCCCO)ccc2N1C(=O)Cc1ccc(OC)cc1	0.0146	0.243 (inactive)	0.213	-0.0578	0.383	1.07	0.774	0.864	0.346	0.833	0.396	1.19	0.414	0.522	0.679	1.41	-0.424	0.907	0.266	0.853 (inactive)
CCCCCCc1nc(Cc2cc(OC)c(OC)c(OC)c2)c(C)c2c1[Si](C(C)C)(C(C)C)OC2	-0.287	0.108 (inactive)	-0.13	-0.178	-0.0168	0.0854	-0.251	0.294	0.19	0.0356	0.0303	0.127	-0.38	-0.24	0.281	0.444	0.374	0.267	0.108	-0.123 (inactive)
COCCOC(=O)N1C(=O)[C@@]2(c3cc(C#CC4=CCCCC4)ccc31)[C@H](C(=O)N1CCCCCCC1)[C@H]1C(=O)O[C@H](c3ccccc3)[C@H](c3ccccc3)N1[C@@H]2c1ccccc1OCCO	0.321	0.496 (inactive)	0.733	0.0596	0.522	1.58	1.2	1.3	0.6	1.11	0.316	1.19	0.391	0.461	1.42	0.679	-1	1.01	0.275	0.104 (inactive)
CC(CO)N1C(=O)[C@@H]2[C@H]3C(=O)OCC=C[C@H]3OC23C=CCN(c2ccc4ccccc4c2)C(=O)[C@@H]13 (stereo not given in full)	0.876	0.0987 (inactive)	-0.381	-0.132	0.324	-0.312	-0.139	-0.892	-1.66	-0.387	-0.786	-1.21	0.204	-1.83	-2.31	-1.55	0.599	-2.07	-0.515	-0.0768 (inactive)
CC(C)c1ccc(NN2C(C(O)C(C)c3ccccc3)C=CC3C(=O)N(c4ccccc4)C(=O)C32)cc1 (stereo not given)	1.03	0.304 (inactive)	0.578	0.589	0.749	3.34	0.952	1.28	0.306	1.17	1.63	1.17	0.531	0.988	1.2	0.558	-0.864	0.155	1.19	0.222 (inactive)
